From PubChem BioAssay AID678 (Vanderbilt High Throughput Screening Facility, 2007)
Screen size: about 1,700 compounds; about 15 (0.9%) were called active.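 Rule for the calls: active = fluorescence response below the plate's average for near-maximal glutamate wells, less 3 SD of those wells; inactive = the rest.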 Only a sample is shown.

Molecular target: Metabotropic glutamate receptor 4 (Homo sapiens) (UniProt Q14833)
Assay: human mGluR4 response to M1 antagonist hits, M1 allosteric modulator project, cell-based, antagonist mode, secondary assay 1 (AID 678);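 note: raw unnormalized fluorescence span taken in the window right after glutamate addition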
Conditions: CHO-mGluR4 calcium flux, Fluo-4 fluorescence, glutamate EC80; at 10 µM; stronger effect = lower value

Fluorescence response (max-min), inactive:
CN(C)[C@@H]1C(=O)C(C(N)=O)=C(O)[C@@]2(O)C(=O)C3=C(O)c4c(O)ccc(Cl)c4[C@@H](O)[C@H]3C[C@@H]12 238, Cc1cccc(N2CCN(Cc3c(C)n(C)n(-c4ccccc4)c3=O)CC2)c1C 223, CCC1(C)Cc2c(sc3nc4n(c(=O)c23)CCCS4)CO1 (centres undefined) 249, O=C(NC1=NCCS1)c1ccc(Cl)s1 158, Cc1nc2ccccc2c2oc(C(=O)NCCCN3CCC(C)CC3)cc12 185, O=S(=O)(CCc1nc2ccccc2o1)c1ccc(Cl)cc1 249, CCOC(=O)C1=C(CC)Nc2ccccc2N=C1NC(=O)c1cccc(S(=O)(=O)N2CCCC2)c1 148, COc1ccc(CCn2c(=N)c(C(=O)NCc3ccco3)cc3c(=O)n4cccc(C)c4nc32)cc1 207, CCC(C(=O)OCCN(CC)CC)c1ccccc1 (centres undefined) 235, O=C(c1ccco1)N1CCN=C1SCc1cccc(Cl)c1 236, O=C1NC(Nc2nc3ccccc3s2)(C(F)(F)F)C(=O)N1C1CCCCC1 (centres undefined) 308, Cn1c(CCN2CCCCCC2)nc2cc(NC(=O)Nc3ccccc3)ccc21 225, CCOC(=O)c1c(-c2ccc(C)cc2C)csc1NC(=O)CSc1nnnn1C 167, CC(C)(C)n1nnnc1C(c1cccs1)N(Cc1cccnc1)CC1CCCO1 (centres undefined) 241, CCn1c(=N)n(CC(=O)c2cccc(OC)c2)c2ccccc21 268, O=C(C(NS(=O)(=O)c1cccc2nsnc12)c1ccccc1)N1CCN(c2ccccn2)CC1 (centres undefined) 228, C=CCn1c(=S)[nH]c2nc3c(cc2c1=O)COC(C)(C)C3 199, Cc1nc2c(-c3ccc(F)cc3)c(C)nn2c(C)c1CCC(=O)N1CCN(c2ccccn2)CC1 245, CN(C)CCOC(=O)C(c1ccccc1)C1(O)CCCC1 (centres undefined) 250, CCCCN(C)C(=O)c1ccc2c(c1)N(CC)C(=O)c1ccccc1S2(=O)=O 258, O=C(NCCCN1CCCCCC1)C1CC(=O)N(C2CCCC2)C1 (centres undefined) 241, CC1CCCC(C)N1CCCNC(=O)c1cc2c(=O)n(C)c3ccccc3c2n1C (centres undefined) 236, CCOc1ccccc1C(=O)NCCCn1ccnc1 200, O=S(=O)(c1ccc(OCC(O)CN2CCN(c3ccccc3Cl)CC2)cc1)N1CCOCC1 (centres undefined) 233, COc1cccc2sc(Nc3nc(C)c(C(C)=O)s3)nc12 200, CCC(C)(NC(=O)c1ccccn1)C(=O)NC1CCCCC1 (centres undefined) 237, COc1cccc(OCCOc2cccc(/C=N/n3cnnc3)c2)c1 210, CCOC(=O)N1CCN(C(=O)C2CCN(c3ncnc4c3sc3cccc(F)c34)CC2)CC1 221, Cc1ccccc1C(OCC(O)CN1CCCCC1CCO)c1ccccc1 (centres undefined) 188, N#CC(C(=O)c1ccc(S(=O)(=O)N2CCCCCC2)cc1)c1nc2ccccc2[nH]1 (centres undefined) 182, COc1ccc(S(=O)(=O)Nc2ccc3c(c2)OCO3)cc1Cl 202, CCOC(=O)C1CCN(Cc2coc3ccc(Cl)cc3c2=O)CC1 219, O=C(Cc1cccs1)N1CCCC(c2nc(-c3ccc(S(=O)(=O)N4CCCC4)cc3)no2)C1 (centres undefined) 213, CCOC(=O)c1[nH]c2ccc(OC)cc2c1NC(=O)CCN1CCN(Cc2ccccc2)CC1 230, CCOC(=O)N1CCN(CC(=O)Nc2cc(C)nn2-c2nc3ccccc3s2)CC1 255, COc1cc(Cl)c(C)cc1NC(=O)CSc1nnc(-c2ccco2)n1CC(C)C 252, CCC(=O)c1ccc(OCC(O)CN2CCN(c3cccc(C(F)(F)F)c3)CC2)cc1 (centres undefined) 252, O=C(NCC(F)(F)F)Nc1nnc(C(F)(F)F)s1 203, CSc1nnc2c(n1)OC(c1ccsc1)N(C(C)=O)c1ccccc1-2 (centres undefined) 247, CN1CCN(CC(=O)Nc2sc3c(c2C#N)CCC(C(C)(C)C)C3)CC1 (centres undefined) 231, Cc1ccc(-c2csc3nnc(SCC(=O)NCc4ccco4)n23)cc1 237, Cc1ccsc1-c1nc(CSCC(=O)NCCN2CCCC2)c(C)o1 246, CC1=Nn2c(nnc2-c2ccccc2)SC1 162, CCCCCOC(=O)NCCOC(=O)Nc1ccc(C(=O)OCC)cc1 170, CCOC(=O)N1CCN(C(=O)C2CCCN(c3ncnc4c3sc3cccc(F)c34)C2)CC1 (centres undefined) 165, c1ccc(-c2cc(-c3nnc4sc(-c5ccccn5)nn34)[nH]n2)cc1 215, CC1(C)Cc2c(sc3nc4n(c(=N)c23)CCCCC4)CO1 203, CCN(CCCCOC(=O)c1ccc(OC)c(OC)c1)C(C)Cc1ccc(OC)cc1 (centres undefined) 254, Cc1ccc(-c2noc(CCC(=O)Nc3ccccc3N3CCN(C)CC3)n2)cc1 218, COC(=O)c1ccc(NC(=O)CN(c2ccc(C)cc2)S(=O)(=O)c2c(C)n[nH]c2C)cc1 174, O=C(c1ccc(S(=O)(=O)N2CCOCC2)cc1)N1CCN(c2ccccc2)CC1 197, COc1ccc(-c2noc(CN(C)S(=O)(=O)c3ccc(C)cc3)n2)cc1 259, COc1ccc(-c2nnn(Cc3nc(N)nc(N4CCCCC4)n3)n2)cc1 348, CC1(C)CN=C(N2CCN(c3ncnc4sc5c(c34)CCCC5)CC2)S1 244, CC12CN(Cc3ccccc3)CC(C)(CN(Cc3ccccc3)C1)C2=NO 253, COCCN(C(=O)CCC(=O)Nc1ccccn1)C(C(=O)NCCC(C)C)c1ccc(OC)cc1 (centres undefined) 243, O=C(CCN1C(=O)COc2ccccc21)NCCCN1CCN(c2ccc(F)cc2)CC1 252, COCCn1c(SCC(=O)Nc2cc(Cl)ccc2OC)nc2c(c1=O)SC(C)C2 (centres undefined) 256, COc1cc(OC)c(C(=O)NC2CC(C)(C)NC(C)(C)C2)cc1OC 184
